Experimental data as given in PubChem BioAssay (EPA / NIEHS).
Values joined by “and” are separate entries in the source; they are usually repeats but may differ in a detail not shown here. Equal values may be shown once. A structure can be active in one record and inactive in another. Active and inactive are the calls of the source. The calls were made as follows: active = hit-call score of the fitted dose curve at least 0.9, where 1 is the maximum; inactive = score below 0.9.

Assay: ATG_BRE_CIS: Attagene CIS-FACTORIAL HepG2 Assay for human Bone Morphogenetic Protein (BMP) Response Element (BRE) (AID 2282933)
Details: HepG2 BMP response element reporter, Attagene transcription factor profiling; actives raise or lower the signal
Method: ATG_CIS is a cell-based, multiplexed-readout assay that uses HepG2, a human liver cell line, with measurements taken at 24 hours after chemical dosing in a 24-well plate.ATG_BRE_CIS is one of 52 assay component(s) measured or calculated from the ATG_CIS assay. It is designed to make measurements of mRNA induction, a form of inducible reporter, as detected with fluorescence intensity signals by Reverse transcription polymerase chain reaction (RT-PCR) and Capillary electrophoresis technology.Data from the assay component ATG_BRE_CIS was analyzed into 1 assay endpoint. This assay endpoint, ATG_BRE_CIS, was analyzed with bidirectional fitting relative to DMSO as the negative control and baseline of activity. Using a type of inducible reporter, measures of mRNA for gain or loss-of-signal activity can be used to understand the reporter gene at the transcription factor-level as they relate to the gene SMAD1. Furthermore, this assay endpoint can be referred to as a primary readout, because this assay has produced multiple assay endpoints where this one serves a reporter gene function. To generalize the intended target to other relatable targets, this assay endpoint is annotated to the dna binding intended target family, where the subfamily is Smad protein.
Human liver HepG2 cells are transiently transfected with multiple reporter transcription units (MRTUs) in 6-well plates using FuGene 6 reagent (Roche; 3 ml FuGene/1 mg DNA). The MRTU constructs are regulated by a cis-regulating element (promoter). […] A major difference between the CIS and TRANS system is that in CIS activities of endogenous TFs are measured, whereas the TRANS assay evaluates changes in activities of exogenous, chimeric NR-Gal4 proteins. […] At the end of 24 hour incubation, total RNA was isolated using TriZol reagent (Invitrogen). The isolated RNA is then reverse-transcribed using oligo(dT) primer and Mo-MLV reverse transcriptase (Invitrogen) with DNAse I (Ambion) treatment for 30 min. The one-tenth of the produced cDNA was amplified by PCR using Taq DNA polymerase (Invitrogen) and two reporter sequence-specific primers. The PCR products were fluorescently labeled by primer extension with 6-arboxyfluorescein (6-FAM) 5'-labeled reporter sequence-specific primer (2 min at 95 C, 20 s at 68 C and 10 min at 72 C) and these products were digested with 5U of HpaI (New England Biolabs) for 2h at 37 C. The fragments were purified using Qiaquick PCR columns (Qiagen), analyzed on an ABI 3130xL genetic analyzer (Applied Biosystems) with peak positions identified by using a set of X-rhodamine (ROX)-labeled MapMarker1000 molecular weight standards (BioVentures). The raw capillary electrophoresis data was processed using Attagraph software (Attagene).

Structure (SMILES)	outcome	AC50
CC(C)(c1ccccc1)c1ccc(O)cc1	inactive	33.4 µM (active)
CC(C)(O)C(=O)Nc1ccc([N+](=O)[O-])c(C(F)(F)F)c1	inactive	77 µM (active) and 121 µM (active)
CCCCCCCCOC(=O)c1ccccc1C(=O)OCCCCCCCC	inactive	–
CN(C)c1nc(=O)n(C2CCCCC2)c(=O)n1C	inactive	–
CC1=C2C[C@H]3[C@@H](CC=C4C[C@@H](O)CC[C@@]43C)[C@@H]2CC[C@]12O[C@@H]1C[C@H](C)CN[C@H]1[C@H]2C	–	13.3 µM (active)
Cc1cccc(C)c1N	inactive	–
O=C(N[C@H]1CN2CCC1CC2)c1cc2ccoc2cn1	inactive	–
O=C(O)C(F)(F)C(F)(F)C(F)(F)C(F)(F)C(F)(F)F	inactive	–
c1ccc(-c2ccccc2)cc1	inactive	–
O=C(O)C(F)(F)C(F)(F)C(F)(F)C(F)(F)C(F)(F)C(F)(F)C(F)(F)C(F)(F)F	inactive	248 µM (active)
CC#Cc1cc(C)nc(Nc2ccccc2)n1	inactive	–
Sc1ccccc1	inactive	–
CO/C=C(/C(=O)OC)c1ccccc1COc1cccc(C(F)(F)F)n1	–	20.2 µM (active)
ClC1=C(Cl)[C@]2(Cl)[C@@H]3[C@@H]4C[C@@H]([C@H]5O[C@@H]45)[C@@H]3[C@@]1(Cl)C2(Cl)Cl	inactive	–
ClC1=C(Cl)[C@]2(Cl)[C@@H]3[C@H]4C[C@H]([C@@H]5O[C@H]45)[C@@H]3[C@@]1(Cl)C2(Cl)Cl	inactive	–
CCC(C)(CC)c1cc(NC(=O)c2c(OC)cccc2OC)on1	–	9.92 µM (active)
CC(C)C(=O)OCC(C)(C)C(OC(=O)C(C)C)C(C)C (stereo unspecified)	inactive	–
C[C@]12CCC(=O)C=C1CC[C@@H]1[C@@H]2CC[C@@]2(C)[C@H]1CC[C@]2(C)O	inactive	91.5 µM (active) and 64 µM (active)

Structure (SMILES)	outcome	AC50
Clc1ccc(C(Cl)(Cl)Cl)cc1	inactive	–
NS(=O)(=O)C(F)(F)C(F)(F)C(F)(F)C(F)(F)C(F)(F)C(F)(F)C(F)(F)C(F)(F)F	–	45.4 µM (active) and 248 µM (active) and 15.5 µM (active)
COS(=O)(=O)OC	inactive	–
N#Cc1ccc(N(CC(N)=O)CC(F)(F)F)cc1C(F)(F)F	inactive	–
CCNc1nc(NC(C)C)nc(SC)n1	inactive	–
CCSC(=O)N(CC)C1CCCCC1	inactive	–
O=C(NC(=O)c1cc(F)c(F)cc1Cl)Nc1cc(F)ccc1N1CCC(C(=O)O)CC1	inactive	–
Cc1ccccc1CO[C@@H]1C[C@@]2(C(C)C)CC[C@]1(C)O2	inactive	–
Cc1ccccc1[N+](=O)[O-]	inactive	–
O=C(O)C(F)(F)C(F)(F)C(F)(F)C(F)(F)C(F)(F)C(F)(F)C(F)(F)C(F)(F)C(F)(F)F	inactive	–
Cc1ccccc1O	inactive	–
C=CC(=O)NCNC(=O)C=C	inactive	–
C=CC(N)=O	inactive	–
CCCN(CCC)N=O	inactive	–
C1CC2OC2CC1C1CO1 (stereo unspecified)	inactive	–
Clc1ccc(Cl)cc1	inactive	–
O=S(=O)(O)C(F)(F)C(F)(F)C(F)(F)C(F)(F)F	inactive	–
CCC(=O)O[C@H]1CC[C@H]2[C@@H]3CCC4=CC(=O)CC[C@]4(C)[C@H]3CC[C@]12C	inactive	149 µM (active) and 100 µM (active) and 160 µM (active)
